Screens: PubChem BioAssay, National Center for Advancing Translational Sciences (NCATS)
Only some compounds are listed: those with a hit (about 7.8% of all), similar ones and a draw of the others.
Vaccinia Venus: vaccinia inhibition (Venus reporter); 0.46% of 330,000 active; Vaccinia virus Venus reporter expression, fluorescence; AID 720580; Potency, µM (series often up to 36.5 µM), for inactives: at the top dose activity change, negative = inhibition, hits mostly inhibitors; calls by dose curve; tested in A549 cells; note: potency is the fitted concentration of half-maximal effect; nearly all actives have a fitted effect of over 30% in size
MARV entry inh: Marburg virus entry inhibition | Marburg virus pseudotyped entry inhibition, cell reporter | AID 540276 | Potency, µM (highest dose often 37.8 µM), for inactives: top-dose activity change, negative = inhibition, actives largely listed as inhibitors | 1.8% of 300,000 active; calls by dose curve; tested in HEK293 cells; note: potency is the fitted concentration of half-maximal effect
Vaccinia mCherry: inhibitors of vaccinia virus infection (mCherry reporter signal); Vaccinia virus mCherry reporter infection, fluorescence; Potency, µM (series often up to 36.5 µM), inactives show at the top dose activity change, negative = inhibition, most hits filed as inhibitors; 0.63% of 310,000 active; calls by dose curve; tested in A549 cells; note: potency is the fitted concentration of half-maximal effect; nearly all actives have a fitted effect of over 35% in size
HCMV antiviral: blocks human cytomegalovirus replication. HFF cells, HCMV-luciferase reporter, 72 h; hits give low values. activity change, negative = inhibition, % at 57.5 µM. 4.5% of 410,000 active. AID 1259415; in the data active = activity change below about -60%; inconclusive = no clear call, values can overlap the other calls; inactive = above about -39%
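Cell-based, HFFs, 1000 cells/well, 16 h 37C; cpds in DMSO + HCMV-luc, MOI 1 PFU/cell; 72 h 37C; OneGlo luminescence after 5 min RT; norm. to buffer vs Salinomycin 10uM.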
HCV inh: HCV inhibition | Huh7.5.1 HCVcc-Cre infection, luciferase reporter, 44 h | Potency, µM (doses to about 41.8 µM), inactives show at the highest dose activity change, negative = inhibition, actives largely listed as inhibitors | 3.4% of 340,000 active | AID 651820; active = well fitted inhibition curve with a large enough effect; inconclusive = small, poorly fitted or top-dose-only effect, or another doubt; inactive = no such curve, though single readings can be large or run the other way; note: potency is the fitted concentration of half-maximal effect
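Seed cells (1,000/well) for 4 h; treat with compound and infect with HCVcc-Cre, moi about 0.5. Incubate 44 h, then detect luciferase activity.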
LASV entry inh: blocks Lassa virus binding to or entry into cells. Lassa virus pseudotype entry inhibition, cell reporter. Potency, µM (highest dose often 37.9 µM), without a hit: top-dose activity change, negative = inhibition, usual class: inhibitors. 1.2% of 300,000 active. AID 540256; calls by dose curve; tested in HEK293 cells; note: potency is the fitted concentration of half-maximal effect; nearly all actives have a fitted effect of over 50% in size
* = called active by the depositor; [ ] = another dose, or the depositor's remark. % is set by controls: 0 for no effect and ±100 for the full control effect.

Results for O=C(Cn1cnc2c(cnn2-c2ccccc2)c1=O)N1CCCc2ccccc21 ?
MARV entry inh: 7.3µM*; HCMV antiviral: inconclusive; HCV inh: inconclusive; LASV entry inh: inconclusive

How did COc1ccc(N2CCN(S(=O)(=O)c3ccc4c(c3)CCCC4)CC2)c([N+](=O)[O-])c1 do in these assays?
Vaccinia Venus: inconclusive; MARV entry inh: inconclusive; Vaccinia mCherry: -13%; HCMV antiviral: -86*; HCV inh: 5µM*; LASV entry inh: inconclusive

Results for CC(=O)c1c(C)[nH]c(C(=O)OCC(=O)Nc2ccc(C)cc2[N+](=O)[O-])c1C ?
MARV entry inh: inconclusive; HCMV antiviral: inconclusive; HCV inh: 2.8µM*; LASV entry inh: 3%

What do the screens show for `Cc1ccc(/C=C2/CNC/C(=C/c3ccc(C)cc3)C2=O)cc1`?
Vaccinia Venus: inconclusive; MARV entry inh: inconclusive; Vaccinia mCherry: inconclusive; HCMV antiviral: -29; HCV inh: 8.9µM*; LASV entry inh: inconclusive

What do the screens show for `Cc1ccccc1NC(=O)C(C)OC(=O)C1CC(=O)N(Cc2ccco2)C1` (stereo not drawn)?
HCMV antiviral: -102*; HCV inh: 16%

Results for Cc1ccc(C(=O)N(CCN2CCCCC2)CC2CCCN(C3CCCC3)C2)s1 (stereo not drawn) ?
Vaccinia Venus: -14%; MARV entry inh: 8.9µM*; Vaccinia mCherry: -7%; HCMV antiviral: -8; LASV entry inh: inconclusive

What do the screens show for `COc1ccc(N(CC(=O)Nc2ccc(S(=O)(=O)N3CCOCC3)cc2)S(=O)(=O)c2ccc(F)cc2)cc1`?
Vaccinia Venus: -22%; MARV entry inh: inconclusive; Vaccinia mCherry: -28%; HCMV antiviral: -6; HCV inh: 14µM*; LASV entry inh: -28%

Results for COc1cccc(CNC(=O)Cn2cccc2C(=O)c2ccccc2)c1 ?
Vaccinia Venus: -8%; MARV entry inh: 6%[46.1 µM]; Vaccinia mCherry: -17%; HCMV antiviral: -96*; LASV entry inh: 12%[46.1 µM]

Results for COc1ccc(NC(=O)C2CCCN(CCCc3ccccc3)C2)cc1OCC(C)C (stereo not drawn) ?
HCMV antiviral: -91*; HCV inh: inconclusive

Results for COc1ccc(/C=C\c2onc(C)c2S(=O)(=O)N2CCC(C(=O)Nc3ccccc3OC)CC2)cc1 ?
Vaccinia Venus: -12%; MARV entry inh: -15%[46.1 µM]; Vaccinia mCherry: -8%; HCMV antiviral: -28; LASV entry inh: 4%[46.1 µM]

What do the screens show for `C/C1=C/CCCc2cc(OS(=O)(=O)C(F)(F)F)ccc2OCC1`?
HCMV antiviral: -5

What do the screens show for `Cc1nn(S(=O)(=O)c2ccc(Br)cc2)c(C)c1S(=O)(=O)N1CCCCCC1`?
Vaccinia Venus: -1%; Vaccinia mCherry: 1%; HCMV antiviral: 8; LASV entry inh: -10%[46.1 µM]

What do the screens show for `CCc1ccc(C2Sc3ccccc3NC3=C2C(=O)c2ccccc23)cc1` (stereo not drawn)?
Vaccinia Venus: -11%; MARV entry inh: inconclusive; Vaccinia mCherry: -13%; HCMV antiviral: -85*; LASV entry inh: inconclusive

What do the screens show for `CCCn1c(=NC(=O)c2cc3ccccc3o2)c(C(=O)OCC)cc2c(=O)n3ccccc3nc21`?
Vaccinia Venus: -10%; MARV entry inh: -24%[46.1 µM]; Vaccinia mCherry: -28%; HCMV antiviral: 9; LASV entry inh: 8%[46.1 µM]

What do the screens show for `COc1ccc(-n2nc3c(N4CCC(C(=O)NCc5cccc(C)c5)CC4)nnc(C)c3c2C)cc1`?
HCMV antiviral: -100*; HCV inh: inconclusive

How did Cc1ccc(-n2c(C)cc(C(=O)COC(=O)c3c(C)noc3C)c2C)cc1 do in these assays?
MARV entry inh: inconclusive; HCMV antiviral: -29; HCV inh: 0.32µM*; LASV entry inh: inconclusive

How did Cc1ccc2c(c1)c1c(c(=O)n(-c3ccccc3C)c(=O)n1Cc1ccccc1F)n2C do in these assays?
Vaccinia Venus: -7%; Vaccinia mCherry: -8%; HCMV antiviral: -28; LASV entry inh: inconclusive

What do the screens show for `Cn1ncc(C(=O)N2CCN(c3ccccc3F)CC2)c1C1CCN(C(=O)OC(C)(C)C)CC1`?
Vaccinia Venus: -11%; Vaccinia mCherry: -7%; HCMV antiviral: inconclusive; LASV entry inh: inconclusive

Results for Cc1ccc(-n2nc(CO)c(C(=O)NC(C)CCCc3ccccc3)n2)cc1C (stereo not drawn) ?
Vaccinia Venus: 1%; MARV entry inh: -11%[46.1 µM]; Vaccinia mCherry: 6%; HCMV antiviral: inconclusive; LASV entry inh: inconclusive

How did Cc1nnc(N2CCC(C(=O)NCc3ccc(F)cc3)CC2)c2nn(-c3ccc(Cl)cc3)c(C)c12 do in these assays?
Vaccinia Venus: inconclusive; Vaccinia mCherry: inconclusive; HCMV antiviral: -86*; LASV entry inh: -9%[46.1 µM]

How did CSC(=S)NCc1cccnc1 do in these assays?
Vaccinia Venus: -13%; MARV entry inh: inconclusive; Vaccinia mCherry: inconclusive; HCMV antiviral: -82*; HCV inh: inconclusive; LASV entry inh: inconclusive

How did CCc1nnc2c(NCc3ccc(F)cc3)nc3ccccc3n12 do in these assays?
Vaccinia Venus: 0%; MARV entry inh: -8%[46.1 µM]; Vaccinia mCherry: 0%; HCMV antiviral: -5; LASV entry inh: 23%[46.1 µM]

How did CN1CCN(C2=C(Cl)C(=O)c3ccccc3C2=O)CC1 do in these assays?
Vaccinia Venus: 10µM*; MARV entry inh: inconclusive; Vaccinia mCherry: inconclusive; HCMV antiviral: -25; HCV inh: 7.1µM*; LASV entry inh: inconclusive

How did CN1/C(=N\O)c2cccc3cccc1c23 do in these assays?
Vaccinia Venus: -20%; MARV entry inh: -4%; HCMV antiviral: -60*; HCV inh: -27%; LASV entry inh: -16%

What do the screens show for `O=C(NCCCCc1ccccc1)c1cccc(NC(=O)C2CCCC2)c1`?
Vaccinia Venus: -24%; Vaccinia mCherry: -8%; HCMV antiviral: -14; HCV inh: 8.9µM*; LASV entry inh: -22%[46.1 µM]

Results for COC(=O)COc1ccc2oc(=O)cc(-c3cc4ccccc4o3)c2c1 ?
HCMV antiviral: 41; HCV inh: -4%

Results for Cn1cc(Br)cc1-c1ncc(Cc2c[nH]c(N)[n+]2C)o1 ?
HCMV antiviral: -20

Results for CCCn1c(=N)n(CC(=O)c2ccc(OCC(=O)OC)cc2)c2ccccc21 ?
HCMV antiviral: -96*; HCV inh: inconclusive

What do the screens show for `CCCN(CCC)C(=O)Cn1c(=O)n(-c2cccc(C)c2)c(=O)c2c1c1cc(OC)ccc1n2C`?
Vaccinia Venus: -10%; MARV entry inh: -15%[46.1 µM]; Vaccinia mCherry: -7%; HCMV antiviral: -29; LASV entry inh: -15%[46.1 µM]

How did Cc1ccc(CS(=O)(=O)c2ncc(Cl)c(C(=O)Nc3ccc(OC(F)F)cc3)n2)cc1 do in these assays?
Vaccinia Venus: -30%; MARV entry inh: inconclusive; Vaccinia mCherry: -16%; HCMV antiviral: -111*; HCV inh: inconclusive; LASV entry inh: inconclusive

What do the screens show for `Cc1ccc2c(c1)S/C(=C/c1ccc[n+](CCO)c1)N2C`?
Vaccinia Venus: -15%; MARV entry inh: inconclusive; Vaccinia mCherry: -18%; HCMV antiviral: -95*; HCV inh: 1.6µM*

Results for Cc1cc(C)cc(NC(=O)CN2CCC(NC(=O)Cc3ccccc3)CC2)c1 ?
Vaccinia Venus: -22%; MARV entry inh: -6%; Vaccinia mCherry: -3%; HCMV antiviral: -29; HCV inh: 5%; LASV entry inh: 8%

What do the screens show for `CN(C)c1cccc(C(=O)NCC2Cc3cccc(-c4cncnc4)c3O2)c1` (stereo not drawn)?
Vaccinia Venus: -4%; Vaccinia mCherry: -13%
